Compound activity from PubChem.
Sampled rows, rich in hits. Any-hit rate of the full collection: about 2.2%.
MEKK2 WT-MEK5: modulators of MEK5 binding to wildtype MEKK2, primary screen, biochemical, multiplex bead flow cytometry, Alexa488-MEK5; AID 1531, 2009; Alexa488-MEK5 binding to MEKK2 WT; actives lie on both sides; hit rate 1.1% among 290,000; binding response (% of control), % at 10 µM; in the data active = binding response below about 67% or above about 130%
MEKK2mut PB1 HTS: MEK5 binding signal on mutant MEKK2 PB1, primary screen, biochemical, multiplex bead flow cytometry, Alexa488-MEK5. hit rate 0.35% among 290,000. Alexa488-MEK5 binding to MEKK2 mutant. percent response, % at 10 µM. AID 1530, 2009; in the data active = percent response above about 24%, passing the limit was not always enough
MEKK3 PB1 HTS: modulators of MEKK3-MEK5 PB1 binding, primary screen, biochemical, wildtype MEKK3, multiplex bead flow cytometry, Alexa488-MEK5; Mitogen-activated protein kinase kinase kinase 3 (Homo sapiens), Q99759; bead-based flow cytometry, Alexa488-MEK5 binding to MEKK3; actives lie on both sides; 0 = blocked by unlabeled MEK5, 100 = vehicle; binding response (% of control), % at 10 µM; hit rate 1.4% among 290,000;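 active = binding response more than 3 SD above or below the average of its plate-row segment, actives on both sides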;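 note: Alexa488 bead fluorescence after subtracting the streptavidin-only scavenger bead signal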
VLA-4 inh: inhibition in human VLA-4 binding assay, primary screen, VLA-4 allosteric modulator project, MLPCN library, flow cytometry, VLA-4 expressing cells. ligand binding flow cytometry. Integrin alpha-4 (Homo sapiens), P13612. inhibition, % (about 7 µM as worked out from the volumes in the protocol). hit rate 0.2% among 330,000. AID 2557, 2010; in the data active = inhibition above about 50%
Target sequence (P13612 whole entry, looked up): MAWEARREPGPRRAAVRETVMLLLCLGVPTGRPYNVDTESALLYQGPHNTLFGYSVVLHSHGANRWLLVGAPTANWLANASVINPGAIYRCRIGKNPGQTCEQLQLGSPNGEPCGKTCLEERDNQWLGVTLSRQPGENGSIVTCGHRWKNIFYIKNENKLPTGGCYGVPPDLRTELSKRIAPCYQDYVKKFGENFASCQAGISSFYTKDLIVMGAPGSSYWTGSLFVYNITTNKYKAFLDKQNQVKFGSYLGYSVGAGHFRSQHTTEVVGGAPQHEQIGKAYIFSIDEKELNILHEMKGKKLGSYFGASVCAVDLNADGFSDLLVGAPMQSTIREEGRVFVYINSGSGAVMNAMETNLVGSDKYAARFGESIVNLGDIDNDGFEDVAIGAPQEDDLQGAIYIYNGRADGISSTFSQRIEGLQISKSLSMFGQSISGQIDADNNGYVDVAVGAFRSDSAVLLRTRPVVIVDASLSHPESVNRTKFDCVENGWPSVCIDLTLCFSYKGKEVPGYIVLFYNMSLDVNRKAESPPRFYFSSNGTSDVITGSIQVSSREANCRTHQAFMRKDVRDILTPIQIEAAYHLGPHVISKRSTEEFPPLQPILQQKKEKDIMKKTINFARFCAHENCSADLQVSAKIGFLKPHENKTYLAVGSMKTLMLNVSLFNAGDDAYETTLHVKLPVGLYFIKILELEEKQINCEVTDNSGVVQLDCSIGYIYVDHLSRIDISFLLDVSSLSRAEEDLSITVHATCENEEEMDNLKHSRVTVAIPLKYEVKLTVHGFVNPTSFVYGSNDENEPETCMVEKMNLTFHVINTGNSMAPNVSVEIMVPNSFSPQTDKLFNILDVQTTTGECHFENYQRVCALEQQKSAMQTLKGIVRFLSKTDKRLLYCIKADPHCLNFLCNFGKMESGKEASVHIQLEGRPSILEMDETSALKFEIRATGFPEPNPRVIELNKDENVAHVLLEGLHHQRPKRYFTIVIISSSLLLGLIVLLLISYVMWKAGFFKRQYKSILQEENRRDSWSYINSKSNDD
MEKK2wt confirm: modulators of MEK5 binding to wildtype MEKK2, confirmation, biochemical, single concentration, multiplex bead flow cytometry; shares compounds with MEKK3 PB1 HTS; Alexa488-MEK5 binding to MEKK2 WT; actives lie on both sides; binding response (% of control), % at 10 µM; hit rate 2.4% among 5,900; in the data active = binding response below about 16% or above about 210%; inactive = in between
MEKK2mut-MEK5: mutant MEKK2 PB1-MEK5 binding signal retest – biochemical, single concentration, multiplex bead flow cytometry, confirmation; shares compounds with MEKK3 PB1 HTS; Alexa488-MEK5 binding to MEKK2 mutant; percent response, % at 10 µM; hit rate 2% among 5,900; AID 1893, 2009; in the data active = percent response mostly above about 71%, no sharp cut-off; inactive = mostly below about 38%;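 note: higher means compound restores mutant binding toward wildtype level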
MEKK3-MEK5 inh: MEKK3 wild-type PB1 binding to MEK5, inhibitors, confirmation, biochemical, bead multiplex flow cytometry, single concentration, wildtype; shares compounds with MEKK3 PB1 HTS; Alexa488-MEK5 binding to MEKK3; active compounds read low; binding response (% of control), % at 10 µM; hit rate 1.8% among 5,900; AID 1894, 2009;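 active = binding response below 72% of control, or above a set upper limit, though filed actives all read lower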;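 note: 100% = DMSO only wells and 0% = binding blocked by excess unlabeled MEK5; lower values mean stronger disruption of MEK5 binding to MEKK3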
The depositor's hits bear a star; i = inactive; / = no result shown; [ ] = remark or other dose.

SMILES	MEKK2 WT-MEK5	MEKK2mut PB1 HTS	MEKK3 PB1 HTS	VLA-4 inh	MEKK2wt confirm	MEKK2mut-MEK5	MEKK3-MEK5 inh
Cc1nc2ccccn2c(=O)c1CCN1CCC(C(=O)c2ccc(F)cc2)CC1	95	4	88	17	/	/	/
O=C(O)c1ccc(-c2noc(-c3cccc(Cl)c3)n2)cc1	/	/	/	21	/	/	/
O=C(Cc1cccc2ccccc12)N/N=C/c1ccc(F)cc1	113	6	122*	11	95	2	96
Nc1nc(N)c2[nH]cnc2n1	106	4	108	-11	/	/	/
CCCC1O[C@@H]2C[C@H]3[C@@H]4CCC5=CC(=O)C=C[C@]5(C)[C@H]4[C@@H](O)C[C@]3(C)[C@]2(C(=O)CO)O1 (some centres not stated)	103	2	70*[inhibitor]	-9	103	0	103
Cc1ccc(C(=O)N[C@H](C(=O)OCC(=O)NC2CCS(=O)(=O)C2)C(C)C)cc1 (some centres not stated)	110	0	132*	1	105	17	103
CCN1C(=O)c2cccc3c(S(=O)(=O)NCCCN4CCOCC4)ccc1c23	124	6	125*	-1	105	5	106
Cc1cc(-c2nn(-c3ccccc3F)cc2CN2CCN(c3ccncc3)CC2)c(C)s1	172*	41	106	4	185	56	112
NNc1nc2c(Cl)ccc(Cl)c2s1	97	-2	102	3	/	/	/
Cc1nc(NC(=O)CSc2nncs2)c(Cl)cc1Cl	95	1	98	11	/	/	/
Cc1cc(/C=C(\C#N)C(=O)N2CCOCC2)c(C)n1C1CCCC1	87	-13	88	16	/	/	/
Cc1oc(-c2ccccc2)nc1CSc1nc2c(c(=O)[nH]1)CCC2	74	-8	60*[inhibitor]	37	109	4	102
CC(C)C(NC(=S)NCc1ccccc1)C(=O)O (configuration not stated)	43*[inhibitor]	-10	34*[inhibitor]	10	95	-2	98
O=C(NCc1ccco1)C1CC(c2ccc(F)cc2)=NO1 (configuration not stated)	71	-14	73*[inhibitor]	-6	103	5	102
Nc1nnc(CSCc2ccc(Cl)cc2Cl)s1	106	1	130*	0	100	1	98
CCOc1ccc(CNC(=O)CCn2c(=O)oc3ccccc32)cc1OC	96	-6	99	0	/	/	/
Cc1ccc(C2=NN(S(C)(=O)=O)C(c3ccc4c(c3)OCO4)C2)cc1 (configuration not stated)	/	25	10*[inhibitor]	i	98	-6	96
COc1ccc(C2/C=C\CN(C(=O)C3CCCC3)[C@H](Cc3ccccc3)C(=O)N2Cc2ccc(F)cc2)cc1 (some centres not stated)	151*	1	133*	-2	101	-6	100
CC(C)NC(=O)C1CC=CCC1C(=O)O (configuration not stated)	107	0	134*	-5	101	9	103
O=c1cc(N2CCN(c3ccccc3F)CC2)[nH]c(=O)n1-c1ccc(Br)cc1	109	13	104	-3	/	/	/
Cc1[nH]nc2c1C1(CCC3(CC1)OCCO3)C(C#N)=C(N)O2	-3.0*[inhibitor]	-20	1.0*[inhibitor]	8	104	12	103
Fc1ccc(SCCc2ccncc2)cc1	103	17	103	7	/	/	/
CCOC(=O)COc1c(Br)cc(C2NC(=O)NC(C)=C2C(C)=O)cc1OC (configuration not stated)	104	0	131*	-4	88	-13	83
Cc1ccc(C2=NN(CCC(=O)NC3CCCC3)C(=O)CC2)cc1	99	2	101	5	/	/	/
CC1CCCC/C1=N\NC(=S)Nc1cccnc1 (configuration not stated)	6.0*[inhibitor]	-45	4.0*[inhibitor]	-2	107	10	101
SMILES	MEKK2 WT-MEK5	MEKK2mut PB1 HTS	MEKK3 PB1 HTS	VLA-4 inh	MEKK2wt confirm	MEKK2mut-MEK5	MEKK3-MEK5 inh
Cc1nc2[nH]c(=O)c3c(n2n1)NC1=C(C(=O)CC(C)(C)C1)C3c1ccc(F)cc1 (configuration not stated)	96	-3	97	1	/	/	/
CC1(C)Cc2[nH]c3ccccc3c2C(C)(C)N1	107	12	109	12	/	/	/
O=C(Nc1ccc(NC(=O)c2ccc(Cl)cc2Cl)cc1)c1ccc2c(c1)OCO2	99	-5	99	-6	/	/	/
COc1ccc(C2=C/C(=C/c3cccnc3)C(=O)O2)cc1OC	96	-2	97	0	/	/	/
Cc1cccc(S(=O)(=O)c2c(N)n(-c3ccccc3)c3nc4ccccc4nc23)c1	105	0	138*	-10	97	-3	107
CC(=O)Nc1ccc(OCC(O)Cn2c3ccccc3c3ccccc32)cc1 (configuration not stated)	120	2	176*	1	-6.0*[inhibitor]	-3	84
N=c1c2c(-c3ccccc3)c(-c3ccccc3)n(Cc3ccccc3)c2ncn1CCCn1ccnc1	146*	12	105	28	170	58	110
CCC(=O)Oc1ccc(C(=O)Nc2c[nH]c(=O)[nH]c2=O)cc1	92	-1	69*[inhibitor]	21	97	-5	103
O=C(Nc1ccccc1)/C(=C\c1ccccc1)NC(=O)c1ccco1	97	-9	97	-9	/	/	/
COc1ccc(N(S(=O)(=O)c2ccccc2)S(=O)(=O)c2ccccc2)c(N)c1	/	/	/	-12	/	/	/
CCOC(=O)c1cnc2cc(C)nn2c1C	87	-10	74*[inhibitor]	3	102	10	101
C=COCCn1c(-c2nonc2N)nc2ccccc21	119	9	122*	4	98	7	102
COC(=O)c1ccccc1OCCCCN1CC(C)OC(C)C1 (configuration not stated)	102	1	152*	-5	109	12	108
CCCCCCCCCCCCCCCC(O)C(N)CO (configuration not stated)	220*	38*	102	44	161	36	107
OCCNCc1cc(Br)ccc1OCc1ccc(Cl)cc1Cl	145*	35*	110	/	127	17	105
CCOc1ccc(-c2noc(=O)[nH]2)cc1	39*[inhibitor]	-33	23*[inhibitor]	-1	107	3	103
CCN(C[C@H]1N[C@@](CC)(C(=O)OC)[C@H]2C(=O)N(Cc3ccccc3)C(=O)[C@@H]12)S(=O)(=O)c1ccc(F)cc1	/	/	/	44	/	/	/
